Sampled rows, rich in hits. Any-hit rate of the full collection: about 4.1%.
TROY NFkB inh: TROY signaling inhibition. Q293 LMP1-TROYcd NF-kB luciferase reporter, 4 h. inhibition, % at 10 µM. actives 0.98% (n = 360,000);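 active means compounds whose plate-normalised and pattern-corrected inhibition of the luciferase reporter signal at the single screening dose is 50% or more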
Shn3 3UTR inh: reduces Shn3 3'UTR luciferase signal in osteoblasts. actives 0.52% (n = 360,000). Clone20 osteoblast Shn3 3'UTR firefly luciferase, 24 h. inhibition, % at 12.5 µM. AID 588674;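 active means mean inhibition of at least 75% with every replicate also reaching 75%; inconclusive means mean inhibition at least 75% but some replicate below; inactive means mean inhibition below 75%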
Peg3 promoter: reduces Peg3 promoter-driven luciferase expression in HeLa; HeLa PEG-Prom luciferase reporter, luminescence, overnight; inhibition, % at 20 µM; actives 1.7% (n = 360,000);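 active means inhibition of at least 50% at 20 µM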
TRPM1 prom inh: reduces MITF-dependent TRPM1 promoter luciferase signal; SK-MEL-5 TRPM1 promoter luciferase, 24 h; inhibition, % at 12.5 µM; actives 0.83% (n = 330,000); AID 488899;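 active means mean inhibition across replicates of 60% or more, whatever share of single replicates reaches that level; inconclusive means some that reach 60%, reason not given; inactive means mean inhibition across replicates below 60%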
LMP1 NFkB inh: reduces LMP1-driven NF-kappaB luciferase signal | AID 504558 | LMP1-induced NF-kappaB luciferase reporter cells, luminescence | actives 0.69% (n = 350,000) | inhibition, % at 12.5 µM; in the data active means inhibition above about 41%; inconclusive means no clear call, values can overlap the other calls
TWEAK Fn14 block: inhibitors of TWEAK-Fn14 interaction signaling; TWEAK-stimulated Fn14 reporter cells, luciferase luminescence, 8 h; inhibition, % at 10 µM; actives 2% (n = 360,000); AID 1159606; in the data active means inhibition above about 50%
Numbers stand for hits; - = inactive; ? = inconclusive; . = no result given; ! = repeats disagree.

SMILES | TROY NFkB inh | Shn3 3UTR inh | Peg3 promoter | TRPM1 prom inh | LMP1 NFkB inh | TWEAK Fn14 block
CC/C(C)=N/Nc1nc(-c2cc3cccc(OC)c3oc2=O)cs1 | - | - | - | - | - | -
CCOc1ccccc1NC(=O)c1nc(S(=O)(=O)Cc2cccc(C)c2)ncc1Cl | 70.5 | 97.6 | 106.2 | 93.4 | 66.3 | 78.5
O=C(/C=C/Nc1ccc(OC(F)(F)F)cc1)C(F)(F)F | - | - | - | - | - | -
CN(C)CCCn1c2c(c(SCC(=O)Nc3nccs3)nc1=O)CCC2 | - | - | - | - | - | -
CCN(CC)Cc1ccc(NC(=O)c2sc3cc(Cl)ccc3c2Cl)cc1 | - | - | 105 | - | - | -
COc1ccc(-c2c[n+]3c4n2CCCCC4=C(c2ccc(Br)cc2)C3)cc1 | - | - | - | 76 | - | -
COc1ccc2cc3c(N)nn(C(=O)c4cccc([N+](=O)[O-])c4)c3nc2c1 | - | - | - | - | 46 | -
Cc1ccc(C)c(NC(=S)NC(NC(=O)Cc2cccc3ccccc23)C(Cl)(Cl)Cl)c1 (stereo not drawn) | - | - | 94 | 77 | - | -
O=C(Nc1ccc(OC(F)(F)F)cc1)C1CCCN(C(=O)c2ccc(Cl)cc2)C1 (stereo not drawn) | - | - | - | - | - | -
O=C(OCC(=O)N1CCOCC1)c1ccccc1OCc1ccccc1 | - | - | - | - | - | -
Cc1ccc(-n2ncc3c2CC(C)(C)CC3NC(=O)CCN2CCCO2)cc1 (stereo not drawn) | - | - | 50.2 | - | . | -
FC(F)(F)c1cccc(NC(=S)N(CCCN2CCCC2)Cc2cccn2Cc2ccc(Cl)cc2)c1 | - | - | 106 | - | - | -
CCc1nnc(NC(=O)c2nc(S(=O)(=O)Cc3ccc(C)cc3)ncc2Cl)s1 | 51.1 | 93.7 | 105.9 | 69.5 | - | 95.3
CCC(C(=O)NCCCN1CCCC1=O)n1c2ccccc2c2nc(=O)cc(C)n21 (stereo not drawn) | - | - | - | - | - | -
Cc1csc(N/N=C/c2c(F)cccc2Cl)n1 | - | - | - | - | - | -
O=C(OCCN1CCN(C2=NS(=O)(=O)c3ccccc32)CC1)c1cccc(Br)c1 | - | - | - | - | - | -
CC(C)n1c(CN2CCN(C(=O)c3ccco3)CC2)nc2c1c(=O)n(C)c(=O)n2C | - | - | - | - | - | -
Cc1ccc(NC(=O)c2cccc(S(=O)(=O)N3CCc4ccccc4C3)c2)nc1 | - | - | - | - | - | -
CCN1CCN(C(=S)Nc2ccc3nc(N4CCN(CC)CC4)cc(C)c3c2)CC1 | - | - | - | - | - | -
Cc1cnc(C(=O)NCC(c2ccccc2)c2ccccc2)cn1 | - | - | - | - | - | -
CCn1ccnc1CN1CCC(n2nccc2NC(=O)c2ccccc2OC)CC1 | - | - | - | - | - | -
COc1cccc(-c2noc(-c3ccc4c(c3)OCO4)n2)c1 | - | - | - | - | - | 53
Cn1c(/C(C#N)=C/c2ccc(-c3ccc(S(N)(=O)=O)cc3)o2)nc2ccccc21 | - | - | 72 | - | - | -
CCOC(=O)/C=C/C(=O)Nc1cccc([N+](=O)[O-])c1 | - | ? | 88 | - | - | -
Nc1ncnc2c1c(-c1ccc(Oc3ccccc3)cc1)cn2C1CCCC1 | - | 90 | 71 | - | 47 | -
SMILES | TROY NFkB inh | Shn3 3UTR inh | Peg3 promoter | TRPM1 prom inh | LMP1 NFkB inh | TWEAK Fn14 block
CCc1ccc(S(=O)(=O)Nc2cc(SCC(=O)O)c(O)c3ccccc23)cc1 | 60 | - | - | - | - | 83
COc1ccc(-c2nc(N)n(C(=O)Cc3ccccc3)n2)cc1 | - | - | - | - | - | -
N#Cc1cccc2c1-c1ccccc1/C2=N/NC(N)=S | - | - | - | - | - | -
O=C(Nc1cccc(O)c1)c1cc(-c2cccs2)on1 | - | - | - | - | - | 69
COc1cc(C(=O)Nc2ccc(-c3nc4cc(C)ccc4o3)c(O)c2)cc(OC)c1OC | - | - | 70 | - | - | 52
Cc1cc(C(=O)COC(=O)c2n[nH]c3ccccc23)c(C)n1C | - | - | - | - | - | -
O=C(NC1CCCC1)c1sc(=S)n2c1[nH]c(=O)c1ccccc12 | 72 | - | - | - | - | -
OC(c1ccccc1)C(O)C(c1ccccc1)N1CCCCC1 (stereo not drawn) | - | 92 | - | - | - | -

Compound activity from PubChem.
